From PubChem BioAssay (NCATS)
Values without a mark were called inactive. The source made the active and inactive calls. The call rests on the fitted dose curve; in most records, active means well fitted curve in the direction sought with a large enough effect; inactive means no such curve, though single readings can be large or run the other way.

molecular target: Alpha-galactosidase A (Homo sapiens) (UniProt P06280); test: Counterscreen for Glucocerebrosidase Inhibitors: qHTS Assay for Human alpha-Galactosidase at pH 4.5 (AID 992); details: purified enzyme, fluorogenic substrate; series mostly up to 76.9 µM; activity change, negative = inhibition: at the top concentration; further: 0% is about no effect
Description: NIH Chemical Genomics Center [NCGC]
NIH Molecular Libraries Screening Centers Network [MLSCN]
PI Name: Zheng, Wei [NIH]
Alpha-galactosidase is a homodimeric glycoprotein that hydrolyzes the terminal alpha-galactosyl moieties from glycolipids and glycoproteins. Deficiency of this enzyme results in Fabry Disease with progressive accumulation of globotriaosylceramide and other glycosphingolipids in vascular endothelial cells that causes renal failure, myocardial infarction and stroke, and premature death in patients. It has reported that the improper folding and trafficking of alpha-galactosidase resulted from the genetic mutations may account for a significant numbers of Fabry patients. […] We optimized this alpha-galactosidase assay in 1536-well plate format for identifying the novel small molecule inhibitors with the structures other than the sugar analogs in order to develop the new pharmacological chaperones.
NCGC Assay Protocol Summary:
This is a fluorogenic enzyme assay with 4-Methylumbelliferyl alpha-D-galactopyranoside as the substrate and human […] as the enzyme preparation. Upon the hydrolysis of this fluorogenic substrate, the resulting product, […]. 4-Methyllumbelliferone, can be excited at 365 nm and emits at 440 nm which can be detected by a standard fluorescence plate reader. Data were normalized to the controls for basal activity (without enzyme) and 100% activity (with enzyme). In the AC50 values were determined from concentration-response data modeled with the standard Hill equation.
Assay buffer: 50 mM citric acid, 0.005% Tween-20, pH 4.5. (pH 4.5 is an optimal condition for this enzyme assay)
1536-well assay protocol for the human alpha-galactosidase:
(1) Add 2 ul/well of enzyme (2 nM final)
(2) Add 23 nL compounds in DMSO solution. The final titration was 0.7 nM to 77 uM.
(3) Add 1 ul of substrate (80 uM final)
(4) Incubate at room temperature for 20 min.
(5) Add 2 ul stop solution (1M NaOH and 1M Glycine mixture, pH 10)
(6) Detect the assay plate in a ViewLux plate reader (PerkinElmer) with Ex=365 nm and Em=440nm.
Keywords: Alpha-galactosidase, Fabry Disease, pharmacological chaperone, chaperone therapy, high throughput screening, alpha-galactosidase inhibitor, MLSMR, MLSCN, NIH Roadmap, qHTS and NCGC

Sequence of Alpha-galactosidase A (Homo sapiens) (P06280 whole entry, looked up): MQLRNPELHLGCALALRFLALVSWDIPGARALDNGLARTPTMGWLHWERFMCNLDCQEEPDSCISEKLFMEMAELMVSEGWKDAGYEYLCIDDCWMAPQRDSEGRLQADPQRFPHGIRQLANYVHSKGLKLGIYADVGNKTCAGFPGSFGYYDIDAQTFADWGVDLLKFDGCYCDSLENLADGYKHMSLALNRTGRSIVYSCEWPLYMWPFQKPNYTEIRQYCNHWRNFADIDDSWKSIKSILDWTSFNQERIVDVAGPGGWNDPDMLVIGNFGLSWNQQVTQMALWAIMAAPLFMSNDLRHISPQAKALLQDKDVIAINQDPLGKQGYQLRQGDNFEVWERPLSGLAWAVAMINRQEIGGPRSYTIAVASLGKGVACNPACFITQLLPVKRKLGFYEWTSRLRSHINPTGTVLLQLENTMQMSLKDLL

| Structure (SMILES) | activity change, negative = inhibition [%] | outcome |
| --- | --- | --- |
| C[N+]1(C)CCC(OC(=O)C(c2ccccc2)c2ccccc2)CC1 | -2.79 |  |
| O=C(O)[C@@H]1C[C@@H](C(=O)O)N1 | 3.09 |  |
| Cc1ccc(O)c(N=Nc2ccccc2)n1 | -4.25 |  |
| CC1(C)CCC=[N+]1[O-] | -3.04 |  |
| Ic1ccc(N2CCN(Cc3c[nH]c4ncccc34)CC2)cc1 | -4.63 |  |
| NC(=O)C(=O)O | 0.244 |  |
| CN1CCc2ccccc2Cc2[nH]c3ccccc3c2CC1 | -1.69 |  |
| N[C@@H](CC(=O)O)C(=O)O | -1.95 |  |
| Brc1c(Br)c(Br)c2n[nH]nc2c1Br | 0.18 |  |
| COc1cccc(C(=O)NCCN2CCN(c3ccc(Cl)cc3)CC2)c1 | 2.13 |  |
| O=C(O)c1cc([N+](=O)[O-])ccc1NCCCc1ccccc1 | -0.915 |  |
| O=C(Nc1cccc(C(=O)Nc2ccc(S(=O)(=O)O)c3cc(S(=O)(=O)O)cc(S(=O)(=O)O)c23)c1)Nc1cccc(C(=O)Nc2ccc(S(=O)(=O)O)c3cc(S(=O)(=O)O)cc(S(=O)(=O)O)c23)c1 | 3.37 |  |
| CCCCCCCC/C=C\CCCCCCCC(=O)NCCO | -11.6 |  |
| O=C(O)CC[C@@H](C(=O)O)N1C(=O)c2ccccc2C1=O | 0.708 |  |
| Oc1cc2c(cc1O)CN(C(=S)NCCc1ccc(Cl)cc1)CCC2 | -1.03 |  |
| c1ccc(-c2ccccn2)nc1 | 2.39 |  |
| CN(C)c1nc(N)c(C(=O)N=C(N)N)nc1Cl | -6.83 |  |
| N#C/C(=C\c1ccc(O)c(O)c1)C(=O)NCCCc1ccccc1 | -1.38 |  |
| NCCCS(=O)(=O)O | 0.161 |  |
| N#C/C(=C\c1c[nH]c2ccccc12)C(=O)c1ccc(O)c(O)c1 | 0.843 |  |

| Structure (SMILES) | activity change, negative = inhibition [%] | outcome |
| --- | --- | --- |
| Cn1c(=O)c2[nH]c(-c3ccccc3)nc2n(C)c1=O | 0.764 |  |
| O=c1[nH]c2cc([N+](=O)[O-])c([N+](=O)[O-])cc2[nH]c1=O | -8.25 |  |
| N.N.O=C(O)C1(C(=O)O)CCC1.[Pt] | -21.2 |  |
| NC(N)=NC(=O)c1nc(Cl)c(N2CCCCCC2)nc1N | -2.05 |  |
| CC(C)Cc1ccc([C@H](C)C(=O)O)cc1 | -0.969 |  |
| COC1=C(OC)C(=O)c2ccccc2C1=O | -0.807 |  |
| CCCCN1CCC(n2c(=O)[nH]c3ccccc32)CC1 | -1.45 |  |
| COc1cc2c(CCNC(C)=O)c[nH]c2cc1Cl | -2.22 |  |
| O=C1NC(O)=NC1(c1ccccc1)c1ccccc1 | -3.61 |  |
| CN(C)c1nc2c(Br)c(Br)c(Br)c(Br)c2[nH]1 | -0.737 |  |
| CN(C)C(N)=NCCC[C@H](N)C(=O)O | 2 |  |
| c1cnc2c(c1)ccc1cccnc12 | 0.13 |  |
| COc1ccccc1N1CCN(CCCCNS(=O)(=O)c2cccc3c(N(C)C)cccc23)CC1 | -6.15 |  |
| NCCCCCCCCCCN | -0.0798 |  |
| Cc1cc(NC(=O)Nc2ccc3c(ccn3C)c2)sn1 | -1.58 |  |
| O=Nc1ccc2oc(=O)ccc2c1 | -4.09 |  |
| O=C(O)c1cc(=O)c2ccccc2[nH]1 | -0.305 |  |
| CCCn1c(=O)c2[nH]c(-c3ccc(OCC(=O)NCCN)cc3)nc2n(CCC)c1=O | 1.43 |  |
| CNCC[C@H](Oc1ccc(C(F)(F)F)cc1)c1ccccc1 |  | inactive |
| NO | -0.647 |  |
